Screening results deposited in PubChem BioAssay by several laboratories.
CYP2C9 activ: increases human cytochrome P450 2C9 activity. recombinant CYP2C9, luciferin-H conversion, luminescence; active compounds read high; factor 1 = untreated enzyme, 0 = blocked. activation factor at 5 µM. 96,000 compounds, 1.4% hits. AID 1024;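 active = activation factor of 2 or more for CYP2C9 at a 5 µM dose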;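 also: 0 = sulfaphenazole-blocked wells and 1 = vehicle-only wells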
Target sequence (P11712 whole entry, looked up): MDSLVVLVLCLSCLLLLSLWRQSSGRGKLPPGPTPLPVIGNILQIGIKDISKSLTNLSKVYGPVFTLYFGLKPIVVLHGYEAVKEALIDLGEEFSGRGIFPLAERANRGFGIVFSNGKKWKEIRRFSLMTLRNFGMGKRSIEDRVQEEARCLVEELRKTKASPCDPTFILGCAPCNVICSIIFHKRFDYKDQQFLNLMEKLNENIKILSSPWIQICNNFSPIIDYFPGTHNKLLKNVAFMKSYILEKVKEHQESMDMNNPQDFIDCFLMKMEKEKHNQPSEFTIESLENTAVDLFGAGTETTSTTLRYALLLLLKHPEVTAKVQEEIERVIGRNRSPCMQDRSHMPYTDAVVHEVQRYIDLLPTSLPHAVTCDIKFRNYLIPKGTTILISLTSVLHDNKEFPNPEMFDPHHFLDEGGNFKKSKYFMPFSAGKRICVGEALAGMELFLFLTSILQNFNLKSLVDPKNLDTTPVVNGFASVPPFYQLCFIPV
CYP2C9 inh: blocks human cytochrome P450 2C9; inhibition, % at 5 µM; AID 777; CYP2C9 Supersomes, luciferin-H conversion, luminescence; P11712; 96,000 compounds, 20% hits;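 active = blocking of liver enzyme CYP2C9 beyond about 50% at 5 µM, limit read from the data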
E-sel TNF inh: TNF alpha driven E-selectin expression inhibition | HUVEC TNFa-induced E-selectin immunofluorescence, high content | inhibition, % at 2 µM | 120,000 compounds, 0.71% hits;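 active = inhibition above the batch mean plus 3 SD, and confirmed as a hit on visual image review, cut at about 43% in these data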;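 also: 0% = TNF-stimulated DMSO wells and 100% = unstimulated control wells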
CYP2C19 inh: inhibitors of human CYP2C19; P33261; CYP2C19 Supersomes, luciferin-H EGE luminescence, 30 min; inhibition, % at 5 µM; 96,000 compounds, 21% hits; AID 778;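 active = CYP2C19 inhibition above a set limit at 5 µM in the primary screen, cut at about 50% in these data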;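 also: plate controls were negative control wells for no effect and 2.5 mM tranylcypromine positive control for full effect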
CYP2C19 activ: cytochrome P450 2C19 (human) activation; P33261; recombinant CYP2C19, luciferin-H EGE luminescence; active compounds read high; 0 = fully inhibited enzyme, 1 = untreated enzyme; activation factor at 5 µM; 96,000 tested, under 10 active;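 active = activation factor of at least 2 at 5 µM in the primary screen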;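 also: 0 = wells with 2.5 mM tranylcypromine and 1 = vehicle-only wells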
F-actin modifier: alters cytoskeleton assembly in HUVEC cells. HUVEC TNFa F-actin phalloidin imaging, high content. inhibition, % at 2 µM. 91,000 compounds, 0.18% hits;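 active = inhibition above the batch mean plus 3 SD and confirmed as a hit by visual image inspection, cut at about 30% in these data, passing the limit was not always enough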
An asterisk follows results filed as active; nt = no result shown. In the library only some 22% were active in any assay of this set; here they are far more common.

SMILES	CYP2C9 activ	CYP2C9 inh	E-sel TNF inh	CYP2C19 inh	CYP2C19 activ	F-actin modifier
Cn1c(=O)c2c(nc(NCC3CCCO3)n2C)n(C)c1=O (stereo not drawn)	1.1	-15	10	-11	1.1	12
c1cc(C(c2nnnn2C2CCCC2)N2CCOCC2)ccn1 (stereo not drawn)	0.7	28	-7	83*	0.2	-12
O=C(CN(Cc1ccco1)C(=O)CNS(=O)(=O)c1ccccc1)NC1CCCCC1	0.9	12	nt	30	0.7	-12
O=S(=O)(c1ccccc1F)N(Cc1ccco1)Cc1nnc(-c2ccccc2Br)o1	0.3	68*	nt	50*	0.5	-10
Cc1ccc(-c2nc(CSCC(=O)N3CCCC3)c(C)o2)cc1	0.8	18	nt	10	0.9	nt
CC(C)Cn1c(-c2ccccc2)nc2ccccc2c1=O	0.8	24	26	5	0.9	9
Nc1nc(CN2CCN(c3ccccn3)CC2)nc(Nc2ccc(Cl)cc2)n1	0.3	68*	nt	46	0.5	-18
O=C(Oc1ccccc1)c1cccc2cccnc12	1.3	-28	15	23	0.8	-4
COc1ccccc1OCc1ccc(C(=O)N2N=C(C(F)F)CC2(O)C(F)F)o1 (stereo not drawn)	0.3	73*	-16	34	0.7	-11
c1ccc(OCc2nnc3sc(-c4cccs4)nn23)cc1	0.4	58*	-23	53*	0.5	nt
COc1ccc2c(c1)CCc1sc(NC(=O)c3ccco3)nc1-2	0	99*	9	94*	0.1	-31
CCOc1cc(CNc2ccccc2)cc(Br)c1OCC(=O)NC(C)(C)C	0.5	46	-58	50	0.5	-1
Clc1cccc(Cl)c1Cn1cnc2c(N3CCCCCC3)ncnc21	0.6	38	-5	7	0.9	-8
CCOC(=O)C1CCN(C(=O)COc2ccc(S(=O)(=O)NC(C)(C)C)cc2)CC1	0.8	19	6	2	1	0
Cc1nn(-c2ccccc2)c2c1C1(C(=O)N(C)c3ccccc31)C(C#N)=C(N)O2 (stereo not drawn)	0.4	56*	40	15	0.8	5
c1cnc2c(SCc3ccc(-c4nnco4)cc3)cccc2c1	0.4	62*	15	86*	0.1	1
Cc1oc(-c2ccccc2F)nc1CN1CCC(C(=O)NC2CCCCCCC2)CC1	1.9	-88	-10	16	0.8	7
CCOC(=O)CNC(=O)CSc1nnc(-c2ccc(OC)cc2)n1CC	nt	nt	15	nt	nt	3
Oc1ccc(-c2[nH]ncc2-c2cccc3cccnc23)c(O)c1	0.5	53*	6	54*	0.5	31
COc1ccc2c(c1)C(=O)c1ccccc1CO2	0.9	9	22	11	0.9	-5
CCOC(=O)c1cc(C#N)c(Oc2ccc(F)cc2)nc1-c1ccccc1	0.5	50	-20	17	0.8	-25
CCCc1c(O)nc(SCCN(CCC)CCC)[nH]c1=O	1	-2	-25	17	0.8	nt
O=C(Cn1c(-c2ccccc2)noc1=O)NCc1ccccc1	2*	-98	3	41	0.6	16
Cc1ccc2[nH]c(C(=O)O)c(NC(=O)CN3CCN(c4cccc(C)c4C)CC3)c2c1	0.2	83*	25	34	0.7	7
Cc1nnc(-c2cccc(Br)c2)c2cn(-c3ccccc3Cl)nc12	0.3	66*	10	60*	0.4	1
SMILES	CYP2C9 activ	CYP2C9 inh	E-sel TNF inh	CYP2C19 inh	CYP2C19 activ	F-actin modifier
CCOC(=O)c1ccc2[nH]c3c(c2c1)CN(C)CC3	0.9	14	nt	21	0.8	4
CC(=O)c1ccc(N2CCN(C(=O)COc3ccc(F)cc3)CC2)c(F)c1	0.5	48	-14	53*	0.5	nt
CC(C)(C)c1ccc(-c2nnc(SCCN3C(=O)c4ccccc4C3=O)o2)cc1	0.2	84*	2	78*	0.2	-5
Cc1ccc(O)c(C(=O)c2cnc3c(c2)CN(CCC(C)C)C(=O)N3)c1	0.4	64*	nt	14	0.9	-21
COc1cccc(OC)c1C(=O)Nc1ccc(CN2CCOCC2)cc1	1.1	-13	-9	-17	1.2	-13
CC(C)C(=O)Nc1ccccc1N1CCN(C(=O)c2ccccc2)CC1	0.4	63*	-7	68*	0.3	20
CC(C)CCOC(=O)/C(=C/c1ccco1)NC(=O)/C=C/c1ccccc1	0.5	46	6	23	0.8	22
CCOc1ccc(OCCOCCn2ccnc2)cc1	0.6	42	27	98*	0	-2
O=C1CC(NCc2ccncc2)C(=O)N1c1ccccc1 (stereo not drawn)	0.1	91*	6	94*	0.1	0
CN(Cc1ccccc1)S(=O)(=O)c1ccc(NC(=S)NC(=O)C2CCCC2)cc1	1	4	-3	2	1	6
COc1c2c(nc3occc13)C(CCC(C)(C)O)(OC)C(O)CC2 (stereo not drawn)	0.5	54*	-24	56*	0.4	-5
CCCn1cnc2c(c1=O)c1nc3ccccc3nc1n2CCC1=CCCCC1	0.4	58*	-19	84*	0.2	5
CCCc1nc(SCC(=O)N2CCc3ccccc3C2)c2ccccc2n1	0.2	78*	10	57*	0.4	1
C=CCNC(=O)c1onc(CSc2cccc(OCC)c2)c1C(=O)O	0.5	46	-15	18	0.8	12
OC(CNCCCN1CCCCC1)COc1ccccc1 (stereo not drawn)	1	0	nt	-3	1	68
COc1ccc(C(=O)N2CCCC(c3nc(-c4cccs4)no3)C2)cc1 (stereo not drawn)	0.3	74*	nt	84*	0.2	-10
CC1CN(C(=O)CSc2nc(-c3ccccc3)cs2)CC(C)O1 (stereo not drawn)	0.9	8	6	93*	0.1	23
COc1ccccc1-c1nc(-c2ccc(Br)cc2)no1	1.2	-16	-7	-1	1	nt
O=C(C(=O)N1CCOCC1)c1c[nH]c2ccccc12	nt	nt	-18	nt	nt	nt
CC(=O)Cc1nsc(NC(=O)c2c(-c3ccccc3Cl)noc2C)n1	0.2	75*	47	1	1	0
CC(C)C(O)P(=O)(OCc1ccccc1)c1ccc(N(C)C)cc1 (stereo not drawn)	0.9	5	nt	54*	0.5	11
O=c1cc(CSc2nnc(-c3cccnc3)n2-c2ccccc2F)nc2sccn12	0.9	10	-11	18	0.8	-15
COc1cnn(-c2cc(Oc3ccc(C)cc3)ncn2)c(=O)c1Cl	0.9	7	-8	74*	0.3	0
O=S(=O)(NCCc1cn2ccccc2n1)c1ccc2c(c1)OCCO2	1.2	-18	nt	70*	0.3	-14
C/C(=N\NC(=O)c1ccc(Cl)cc1)c1cccc(NC(=O)C(C)C)c1	1.1	-8	-24	9	0.9	-8
